Only some compounds are listed: those with a hit (about 21% of all), similar ones and a draw of the others.
CHX counter – Cycloheximide Counterscreen for Small Molecule Inhibitors of Shiga Toxin; cell reporter, cycloheximide protein synthesis inhibition counterscreen; max response, %; 300,000 tested, 12% active; AID 2314, 2010; in the data active = max response mostly above about 13%, no sharp cut-off; inactive = mostly below about 14%; also: read at 38.3 µM for the half of the compounds with a filed dose; 0% is about no effect
Pf growth 48h – Primary qHTS for delayed death inhibitors of the malarial parasite plastid, 48 hour incubation. P. falciparum luciferase growth in erythrocytes, 48 h. Potency, µM (top dose mostly 28.7 µM), for inactives: at the top dose activity change, negative = inhibition, hits mostly inhibitors. 310,000 tested, 5.9% active. AID 504832, 2011; also: potency is read from the fitted curve at half-maximal effect; % is scaled to controls: 0 for no effect and ±100 for the full control effect
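Firefly luciferase activity from engineered P. falciparum reports growth; inhibitors lower the luminescent signal. Cultures contained 2% hematocrit erythrocytes at 0.1% final parasitemia.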
Shiga inhibitor – A qHTS for Small Molecule Inhibitors of Shiga Toxin. 290,000 tested, 9.2% active. Vero cells, Shiga toxin protein synthesis inhibition reporter. AID 2315, 2010. inhibition, % at 38.7 µM; in the data active = inhibition mostly above about 28%, no sharp cut-off; inactive = mostly below about 43%; also: 0% is about no effect
NS1 function inh – qHTS Assay for Inhibitors of Influenza NS1 Protein Function; AID 2326, 2010; 270,000 tested, 0.4% active; Potency, µM (doses to about 46.1 µM), without a hit: at the top dose activity, positive = more growth; calls by dose curve; also: potency is read from the fitted curve at half-maximal effect; actives are rising curves; nearly all actives have a fitted effect of over 50% in size
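A cell-based growth assay was used: compounds that relieve NS1-induced slow growth of budding yeast raise OD600. Assay medium was yeast nitrogen base with ammonium sulphate and -URA supplement, pH 6.0, with 2% galactose.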
FBPA Giardia inh – qHTS Assay for Inhibitors of Fructose-1,6-bisphosphate Aldolase from Giardia Lamblia | Potency, µM (doses to about 59.6 µM), for the others: at the top dose activity, negative = inhibition, most hits filed as inhibitors | purified Giardia FBPA | 290,000 tested, 0.71% active; also: potency is read from the fitted curve at half-maximal effect; % is scaled to controls: 0 for no effect and ±100 for the full control effect; nearly all actives have a fitted effect of over 55% in size
Target sequence (A8B2U2 whole entry, looked up): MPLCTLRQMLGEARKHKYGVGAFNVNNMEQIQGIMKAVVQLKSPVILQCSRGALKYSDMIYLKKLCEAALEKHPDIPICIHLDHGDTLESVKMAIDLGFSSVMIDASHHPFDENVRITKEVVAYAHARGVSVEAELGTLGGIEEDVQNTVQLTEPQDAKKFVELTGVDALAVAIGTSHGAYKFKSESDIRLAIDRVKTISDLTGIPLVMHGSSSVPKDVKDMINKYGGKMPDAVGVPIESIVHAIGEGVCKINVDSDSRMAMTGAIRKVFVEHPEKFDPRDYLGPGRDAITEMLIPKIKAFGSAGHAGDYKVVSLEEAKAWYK
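Giardia FBPA (40 nM reagent) was preincubated 10 min at RT with compound (up to 57.5 uM final), then substrate plus GAPDH/TPI/NAD/arsenate coupling system with diaphorase/resazurin was added; resorufin fluorescence (525/598 nm) was read after 20 min.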
Pf growth 96h – Primary qHTS for delayed death inhibitors of the malarial parasite plastid, 96 hour incubation | P. falciparum luciferase reporter growth, 96 h | Potency, µM (top dose mostly 28.7 µM), without a hit: at the top dose activity change, negative = inhibition, actives largely listed as inhibitors | 320,000 tested, 6.9% active; also: potency is read from the fitted curve at half-maximal effect; % is scaled to controls: 0 for no effect and ±100 for the full control effect
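P. falciparum expressing integrated firefly luciferase, in erythrocytes at 2% hematocrit, 0.05% parasitemia, incubated with compounds 96 h at 37 C, 5% CO2. Growth inhibition read as loss of luminescence; two-generation exposure targets delayed-death apicoplast inhibitors.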
Starred values were filed as active, the others as inactive; i = inactive; ? = inconclusive; . = not tested or not shown; + = active, no number; [ ] = another dose, or the depositor's remark. Unless noted, calls follow the shape of the dose curve; as a rule, active = well fitted curve in the direction sought with a large enough effect; inconclusive = small, poorly fitted or top-dose-only effect, or another doubt; inactive = no such curve, though single readings can be large; an effect the other way counts as inactive or inconclusive.

SMILES | CHX counter | Pf growth 48h | Shiga inhibitor | NS1 function inh | FBPA Giardia inh | Pf growth 96h
CCCc1noc2c1/C(=N\O)CC(CC(C)SCC)C2 (stereo not given) | 33* | ? | 19* | -19% | 6% | 0%
CCCN1CCN(C2CCCCC2NS(=O)(=O)c2ccc(Cl)cc2)CC1 (stereo not given) | -4 | 7% | -14 | -2% | 3% | -4%
CCN(CC)S(=O)(=O)c1ccc(N2CCCCC2)c(C(=O)Nc2ccccc2N2CCOCC2)c1 | -3 | . | -15 | 5% | 5% | 4.1µM*
COC(=O)N/N=C/c1ccccc1 | 17* | 23% | 30 | 1% | 1% | 20%
N#Cc1ccc(CN2CC[C@@]3(CCCN(C(=O)c4cccc(F)c4)C3)C2)cc1 | . | . | . | . | -1% | .
O=C1CCC/C(=N/NC(=O)c2sc3ccccc3c2Cl)C1 | 18* | 32% | 22 | 6% | -10% | 0%
CCN(CC)S(=O)(=O)c1ccc2c(c1)N(CC(=O)N1CCCC1)C(=O)CO2 | -3 | -8% | -3 | -1% | 2% | 0%
COc1ccc(C(C(=O)NC(C)(C)C)N(C(=O)CCC(=O)Nc2ccccn2)C2CCCCC2)cc1 (stereo not given) | -8 | ? | -4 | -14% | 11% | -5%
Cc1c(C(=O)OCC(=O)Nc2c(C)n(C)n(-c3ccccc3)c2=O)oc2ccccc12 | -2 | -3% | 4 | -2% | 6% | ?
COc1ccccc1Oc1ncnc2c1oc1ccccc12 | 21* | 1% | 23 | -3% | -8% | 51%
Cc1ccc(NC(=O)NCCN2C(=O)C3C4C=CC(C4)C3C2=O)cc1 (stereo not given) | 112* | . | 134* | 4% | 1% | ?
CCOC(=O)c1c(C)[nH]c(C(=O)OCCOc2ccccc2C)c1C | 45* | 260% | 61* | -2% | -3% | 491%
Cn1cc(/C=C(\C#N)C(=O)Nc2ncc(Cc3cccc(Cl)c3)s2)c2ccccc21 | 5 | 15% | -4 | -9% | 7% | ?
O=C(Cc1ccccc1)Nc1ccccc1Oc1ccccc1 | 7 | 8% | 15 | 1% | 6% | 42%
NC(Cc1c[nH]c2ccccc12)C(=O)NCc1ccco1 (stereo not given) | -1 | 0% | 22 | 1% | 0% | 43%
Cc1ccc(NC(=O)Nc2cccs2)c(Cl)c1 | 57* | 84% | 107* | -23% | 13% | 224%
O=C(O)CC(c1ccc(Br)cc1)N1Cc2ccccc2C1=O (stereo not given) | -4 | 30%[0.00184 µM] | -4 | -1% | 6% | 4%
CCOc1ccc(C(=O)Nc2ccc(-c3nc4ccccc4[nH]3)cc2)cc1[N+](=O)[O-] | -3 | 1.9µM* | -5 | 25% | 0% | -18%
Cn1cc(C(=O)c2ccc(Cl)cc2Cl)cc1C(=O)N/N=C(\N)COc1ccc(Cl)cc1 | -2 | 0% | -8 | 1% | 7% | 9.3µM*
Cc1cc(S(=O)(=O)N2CCCCC2CCNC(=O)C(=O)NCc2cccnc2)ccc1F (stereo not given) | . | ? | . | . | . | 13µM*
COc1cccc(C(c2nnnn2CC2CCCO2)N2CCN(C(=O)c3ccco3)CC2)c1OC (stereo not given) | 8 | ? | -1 | 4% | -14% | 150%
Cc1cc(C)c(C(=O)N(CCN(C)C)CC2CCCN(Cc3ccccc3F)C2)o1 (stereo not given) | -4 | 12µM* | -5 | 8% | 0% | ?
COc1ccc(-c2cc(=O)oc3cc(OCc4nn[nH]n4)ccc23)cc1 | -1 | 37% | -2 | -16% | 10% | 4.7µM*
C=CC[n+]1c(/C=C/c2ccc(OC(C)=O)c(OC)c2)ccc2ccccc21 | 2 | . | 5 | 12% | 4% | ?
CCCCN(C)CCNC(=O)c1ccc(Cn2c(=S)[nH]c3ccc(Br)cc3c2=O)cc1 | 8 | ? | -2 | . | 5% | 10µM*
SMILES | CHX counter | Pf growth 48h | Shiga inhibitor | NS1 function inh | FBPA Giardia inh | Pf growth 96h
O[C@H]1[C@H]2[C@H](O)CCCN2C[C@H]1O | . | -5% | . | . | . | 9.5µM*
CCCOc1ccccc1C(=O)N1CCCCC1CCN1CCCCC1 (stereo not given) | -4 | . | -3 | . | . | .
COc1ccc(NC(=O)CCC(=O)N/N=C/c2ccc([N+](=O)[O-])s2)cc1 | -3 | 7.4µM* | -2 | -49% | -6% | ?
COc1ccc(-c2ncncc2-c2ccc(OC)c(OC)c2)c(O)c1 | 18 | -11% | 6 | 0% | -15% | -17%
COc1ccc(C(CC(=O)N2CCCC2)c2c(OC)cc(OC)c3c(-c4ccccc4)cc(=O)oc23)cc1 (stereo not given) | 7 | 9.3µM* | -4 | -9% | -5% | ?
CC(=O)Nc1ccc(SCc2c(C)noc2C)cc1 | -3 | 30% | -5 | -2% | -5% | 47%
Fc1ccc(COc2ccc(/C=N/n3cnnc3)cc2)cc1 | -7 | 9% | -39 | -148% | -4% | ?
COc1ccc2cc(C(C)C(=O)N3CCC(C(N)=O)CC3)ccc2c1 (stereo not given) | -1 | 4% | 14 | 0% | -1% | 24%
Cc1ccc(C2CC(=O)Oc3c(C(C)C)ccc(C)c32)cc1 (stereo not given) | 0 | . | i | . | 10%[89.2 µM] | .
C=CCc1c(C)nc(-c2ccccc2)nc1Nc1ccc(O)cc1 | 0 | 12% | -14 | -8% | -2% | ?
O=C(NC(Nc1ncc(S(=O)(=O)c2ccc([N+](=O)[O-])cc2)s1)(C(F)(F)F)C(F)(F)F)c1ccc(Cl)cc1 | 8 | 9.3µM* | -11 | -20% | 9% | .
CC(C)c1nnc(NC(=O)c2cnccn2)s1 | 17* | 72% | 38* | -10% | 0% | -29%
O=C(c1cnn2c(C(F)(F)F)cc(-c3ccc4c(c3)OCO4)nc12)N1CCCCC1 | -4 | 0% | 3 | -14% | 5% | 8.3µM*
COc1ccc(Cc2cnc(N)nc2N)cc1OC | . | 2.4µM* | . | . | . | 3.8µM*
Cc1noc(NS(=O)(=O)c2ccc(N/C=C\C(=O)c3ccc(F)cc3)cc2)c1C | 61* | 11% | 90* | -40% | 29% | -45%[1.15 µM]
C=C(C[C@]1(C(=O)OC)CC2(CC=C(C)C)C(=O)C(C(=O)CC(C)C)=C(O)C(CC=C(C)C)(C1)C2=O)C(=O)OC (stereo not given in full) | . | . | . | . | 1% | .
Cn1c(CCNC(=O)c2cc(COc3ccc(F)c(F)c3)on2)nc2ccccc21 | 16 | 1% | 73* | -14% | . | ?
COC(=O)CCc1c(COC(C)=O)[nH]c(C(=O)OCc2ccccc2)c1C | -7 | ? | -9 | -2% | -7% | ?
CCOC(=O)c1cnn(-c2c(Cc3ccccc3)c(C)nc3c(-c4ccccc4)c(C)nn23)c1N | 0 | 12µM* | 17 | 1% | 1% | .
CCCCS(=O)(=O)N1CCc2nc(COc3ccccc3)c3c(c2C1)CO[C@@H](C)C3 | . | . | . | . | 2%[12.9 µM] | .
COc1ccc(/C(N)=N/OC(=O)CSc2ccccc2)cc1OC | 55* | 91% | 68 | -12% | -3% | .
CCOC(=O)Cc1csc(NC(=O)c2ccc(C)cc2)n1 | 34* | 68% | 91* | -4% | -10% | 15%

Screening results (PubChem)
